Bioassay records as filed in PubChem.
Sampled rows, rich in hits. Any-hit rate of the full collection: about 1.5%.
TMEM16A inh: mouse TMEM16A channel inhibition, primary screen | Q8BHY3 | HEK293 TMEM16A/YFP iodide influx fluorescence, ionomycin | normalized B-score (activity score, 25-100; higher = stronger inhibition) at 10 µM | hit rate 1.2% among 310,000 | AID 588511;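 active means ratio plate-corrected score three or more library SD toward inhibition, starting fluorescence score within five deviations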;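 further: score derived from kinetic fluorescence span divided by baseline fluorescence per well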
ANO1 activ: mouse TMEM16A channel activation, primary screen; Q8BHY3; HEK293 TMEM16A/YFP-H148Q/I152L, iodide quench fluorescence; active compounds read low; B-score at 10 µM; hit rate 0.3% among 340,000; AID 623877;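 active means fluorescence-ratio B-score plate-corrected deviation score at least 3 library SD below zero, with starting fluorescence score within 5 deviations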;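 further: channel opened by trigger with iodide after compound preincubation; score built on the fluorescence ratio of max minus min over baseline; more negative score means more quench and so TMEM16A activation or potentiation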
DAGLB inhibitor: diacylglycerol lipase beta (human) inhibition. Q8NCG7. HEK293T DAGLB membrane lysate, EnzChek fluorogenic substrate. inhibition, % at 5.17 µM. hit rate 0.059% among 340,000; in the data active means inhibition above about 34%;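 further: 0% = enzyme with vehicle and 100% = wells lacking enzyme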
hiPSC survival: enhancers of human iPSC single-cell survival. AID 602274. hit rate 0.044% among 360,000. hiPSC single-cell survival, ATPlite luminescence; 100% = ROCK inhibitor wells, 0% = DMSO. survival enhancement, % at 20 µM; in the data active means survival enhancement above about 18%;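 further: cells exposed to compounds for 16 hours before the ATP read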
ABCB6 inh MLPCN: human ABCB6 transporter inhibition | Q9NP58 | K562-ABCB6 porphyrin accumulation, flow cytometry, 1 h; active compounds read low | fluorescence ratio to DMSO, % at 10 µM | hit rate 0.19% among 360,000 | AID 602162;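 active means fluorescence ratio to DMSO below 75%, the collection mean minus 3 SD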;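 further: signal is porphyrin accumulated inside mitochondria; 100% equals median channel fluorescence of DMSO control wells; lower ratio means ABCB6 inhibition with less porphyrin fluorescence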
DAGLB confirm: DAGLB (human) inhibition, confirmation screen; shares compounds with DAGLB inhibitor; inhibition, % at 5.17 µM; HEK293T DAGLB membrane lysate, EnzChek fluorogenic substrate; AID 504445; hit rate 73% among 190;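 active means mean inhibition over triplicate wells above a set limit taken from the primary lipase screen, cut at about 34% in these data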;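 further: 0% = DAGLB with DMSO and 100% = wells lacking DAGLB enzyme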
TMEM16A reconf: TMEM16A (mouse) chloride channel inhibition, re-confirmation; HEK293 TMEM16A/YFP-H148Q, iodide quench fluorescence; ionomycin added to raise cell calcium; shares compounds with TMEM16A inh; inhibition, % at 10 µM; AID 652189; hit rate 39% among 2,300;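 active means mean duplicate percent inhibition, scaled so buffer wells are 0 and the reference blocker 100, over three buffer SD above buffer mean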
TMEM16A Ca cntr: counter-screen for TMEM16A inhibitors: effect on calcium mobilization. shares compounds with TMEM16A inh. TMEM16A/YFP HEK293, Fluo4 calcium mobilization. calcium response (% of ionomycin), % at 10 µM. hit rate 2% among 2,300;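 active means duplicate-averaged calcium signal over 20% of the ionomycin maximum, relative to buffer baseline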;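 further: each well's signal is peak minus trough fluorescence divided by its pre-addition baseline; 0% = buffer wells and 100% = ionomycin wells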
YFP-HEK293 quench: acts in parental YFP-HEK293 cells lacking TMEM16A, counter-screen | shares compounds with TMEM16A inh | AID 652233 | YFP ratio F(max-min)/F0 at 10 µM | 2,300 tested, under 10 active | iodide YFP quench, ionomycin;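 active means yellow fluorescent protein signal ratio exceeding the buffer control mean by over 5 SD of those controls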;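 further: ratio is mean of duplicate wells from kinetic YFP trace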
ClC-1 inh: rat ClC-1 inhibition, TMEM16A specificity screen; 2,300 tested, under 10 active; ratio percent, % at 10 µM; shares compounds with TMEM16A inh; CHO ClC-1-YFP, iodide influx fluorescence quench; iodide control reads 0, buffer control 100;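 active means duplicate-mean ratio percent above the mean of iodide-only control wells, which defines zero, plus 5 of their SD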;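 further: higher percent means stronger block of ClC-1 iodide influx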
* = called active by the depositor; i = inactive; nt = no result shown.

SMILES | TMEM16A inh | ANO1 activ | DAGLB inhibitor | hiPSC survival | ABCB6 inh MLPCN | TMEM16A reconf | TMEM16A Ca cntr | YFP-HEK293 quench | ClC-1 inh | others
CC(=O)c1cn(Cc2ccccc2C#N)c2ccccc12 | 25* | i | -1.7 | -0.5 | 97.0 | i | i | -0.98 | -20.0
Oc1cc(Cl)ccc1Oc1ccc(Cl)cc1Cl | 100* | i | -4.5 | 3.1 | 102.0 | 69.5%* | i | -0.956 | -19.0
CC[n+]1c(/C=C/C=C/c2ccc(N(C)C)cc2)sc2ccccc21 | 25* | i | 20.4 | 0.4 | 315.0 | 40.0%* | i | -0.925 | -1.0
COc1cc2c(c(OC)c1OC)-c1ccc(SC)c(=O)cc1C(N)CC2 (stereo not drawn) | nt | i | -3.2 | -0.8 | 98.0 | nt | nt | nt | nt
COC(=O)C1=C(c2cc3ccccc3s2)C[C@@H]2CC[C@H]1N2C(=O)NCCS(C)=O (stereo partly drawn) | i | i | 0.9 | -0.9 | 98.0 | nt | nt | nt | nt
O=[N+]([O-])[N-][n+]1cnn(Cc2ccccc2)c1 | i | i | -4.1 | 3.0 | 94.0 | nt | nt | nt | nt
C#CC1(O)C=CC2C3CCC4=CC(=O)CCC4C3CCC21CC (stereo not drawn) | i | i | -3.7 | -0.8 | 100.0 | nt | nt | nt | nt
c1ccc(CN2CCN(Cc3ccc4c(c3)OCCO4)CC2)cc1 | i | i | 1.9 | 3.0 | 101.0 | nt | nt | nt | nt
CC1=CC2/C=C(\C)CCC(O)C(O)/C=C/C(=O)C23C(=O)NC(CC(C)C)C3C1C (stereo not drawn) | i | i | -3.0 | -6.4 | 97.0 | nt | nt | nt | nt
COc1ccc2c3c1OC1C(=O)CC[C@@]4(O)[C@@H](C2)N(CC2CC2)CC[C@]314 (stereo partly drawn) | nt | i | 0.4 | -1.9 | 97.0 | nt | nt | nt | nt
CNC1CCc2cc(OC)c(OC)c(OC)c2-c2ccc(SC)c(=O)cc21 (stereo not drawn) | nt | i | 5.2 | -0.1 | 100.0 | nt | nt | nt | nt
CCC1=Nc2cc(C(=O)N3CCC4(CC3)OCCO4)ccc2Sc2ccc(Br)cc21 | 100* | i | -1.1 | 0.8 | 93.0 | i | i | -0.984 | -8.0
CCN1C(=O)c2ccccc2Sc2ccc(C(=O)N3CCC4(CC3)OCCO4)cc21 | i | i | 0.1 | -0.5 | 99.0 | nt | nt | nt | nt
Cc1ccc(N(C)C(=O)Oc2ccc(C(=O)c3ccc(Cl)cc3)cc2)cc1 | 25* | i | -0.7 | 1.3 | 94.0 | i | i | -1.09 | -3.5
O=C(O)COc1ccc(Cl)cc1Cl | i | i | 2.5 | 0.4 | 96.0 | nt | nt | nt | nt
COC(=O)C(O)(c1ccc(NC(=S)NC(=O)c2ccc(Cl)cc2Cl)c(C)c1)C(F)(F)F (stereo not drawn) | i | i | 13.5 | 0.2 | 82.0 | nt | nt | nt | nt
O=C(O)c1cccc2c1NC(C(=O)O)C1CC(Sc3ccccc3[N+](=O)[O-])C(Cl)C21 (stereo not drawn) | i | i | 38.6* | 0.9 | 98.0 | nt | nt | nt | nt | DAGLB confirm=12.8
CCOC(=O)C(O)(c1ccc(NC(=S)NC(=O)c2ccc(Cl)cc2Cl)c(C)c1)C(F)(F)F (stereo not drawn) | 25* | i | -1.9 | 0.1 | 97.0 | 53.5%* | i | -0.823 | -5.5
Fc1ccc(C[n+]2c(-c3ccccc3)cc(-c3ccccc3)cc2-c2ccccc2)cc1 | i | nt | nt | nt | nt | nt | nt | nt | nt
Nc1c(C(=O)OC2CCCCC2)c2nc3ccccc3nc2n1CC1CCCO1 (stereo not drawn) | 100* | i | -0.8 | 4.8 | 91.0 | i | i | -1.13 | -4.0
Oc1c(Cl)c(Cl)c(Cl)c(Cl)c1Cl | 100* | i | 9.3 | -0.7 | 96.0 | 17.0%* | i | -0.748 | -20.0
C[N+](C)(C)CCOC(=O)CBr | i | i | -1.0 | -0.4 | 101.0 | nt | nt | nt | nt
CC(=O)Nc1ccc(OC(=O)N(C)c2ccc(C)cc2)cc1 | i | i | -1.2 | 0.3 | 99.0 | nt | nt | nt | nt
CCN(CC)c1ccc(N=Cc2c(O)n(-c3ccccc3)c(=O)[nH]c2=O)cc1 | i | i | 2.0 | -0.4 | 100.0 | i | i | -0.926 | -13.0
Cc1noc(C)c1COc1ccc(C(=O)NCC2(N(C)C)CCCCC2)cc1 | nt | nt | -0.7 | -1.3 | 100.0 | nt | nt | nt | nt
SMILES | TMEM16A inh | ANO1 activ | DAGLB inhibitor | hiPSC survival | ABCB6 inh MLPCN | TMEM16A reconf | TMEM16A Ca cntr | YFP-HEK293 quench | ClC-1 inh | others
O=C1CN(O)C(c2ccccc2)=c2cc(Cl)ccc2=N1 | i | i | -1.2 | -0.5 | 98.0 | nt | nt | nt | nt
Cc1[nH]c2ccc(OC(F)(F)F)cc2c1CCNCc1cccc([N+](=O)[O-])c1 | 25* | i | -4.0 | 0.2 | 93.0 | i | i | -1.06 | -7.5
NP(=O)(OCCCCc1ccccc1)Oc1ccccc1Cl (stereo not drawn) | i | i | 38.6* | 0.8 | 97.0 | nt | nt | nt | nt | DAGLB confirm=39.6*
CC(=O)c1ccc2c(c1)C1C(Cl)C(Sc3ccccc3[N+](=O)[O-])CC1C(C(=O)O)N2 (stereo not drawn) | i | i | 36.1* | -2.6 | 105.0 | nt | nt | nt | nt | DAGLB confirm=31.1
CC1CN=C(NCCc2ccccc2)S1 (stereo not drawn) | i | i | 1.4 | -0.8 | 98.0 | nt | nt | nt | nt
CCc1ccc2nc(N3CCC(C(=O)N4CCC5(CC4)OCCO5)CC3)sc2c1 | 100* | i | -2.0 | -0.3 | 92.0 | i | 21.0%* | -1.06 | 6.0
CC1OC(C[N+](C)(C)C)CC1O (stereo not drawn) | i | i | 2.0 | -1.6 | 99.0 | nt | nt | nt | nt
COC(=O)C1=C(c2ccc(F)cc2OCc2ccccc2)C[C@@H]2CC[C@H]1N2C(=O)NCCN1CCOCC1 | nt | i | 0.1 | -1.6 | 100.0 | nt | nt | nt | nt
O=C(c1ccc(C(F)(F)F)cc1)C1CCCN(Cc2ccncc2)C1 (stereo not drawn) | 25* | i | -1.4 | 0.2 | 96.0 | i | i | -1.08 | -10.5
O=C(CCCN1CCC2(CC1)C(=O)NCN2c1ccccc1)c1ccc(F)cc1 | 25* | -11.3* | 1.1 | -0.9 | 93.0 | nt | nt | nt | nt
CCC1(C2=NCCN2)Cc2ccccc2O1 (stereo not drawn) | i | i | -1.4 | 1.9 | 103.0 | nt | nt | nt | nt
CCOc1ccc(-n2c(O)c(C=Nc3ccc(N(CC)CC)cc3)c(=O)[nH]c2=O)cc1 | i | i | 2.3 | -0.2 | 117.0 | 28.0%* | i | -0.675 | -10.5
O=c1[nH]c(=S)n(CCC2=CCCCC2)c(O)c1C=NC1CCN(Cc2ccccc2)CC1 | 100* | i | -3.0 | 0.1 | 95.0 | i | i | -1.24 | -15.5
